These results are taken from PubChem BioAssay (NCI).

Molecules are shown by their SMILES. This is part of a sample that, as a whole, favours compounds with a hit. Of some 83,000 tested, about 20% had one in any assay.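 96-well plates, one dose, 48 hours. Percent growth reported; active if below 10.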 Unmarked numbers belong to inactive results. Calls of active or inactive are those of the source.

Some test systems named below: DU-145 prostate; K-562 leukemia; MALME-3M melanoma; MDA-MB-231 breast; RXF 393 renal; SF-268 CNS; SF-295 CNS; SF-539 CNS; UACC-257 melanoma; M14 melanoma.
What all share (experiment): NCI-60 one-dose screen, 48 h (100 = growth as untreated, 0 = no growth, -100 = all killed)
Holding throughout (conditions): 10 µM unless noted

Turning to `CCCCn1c(=O)c(/C=C/C(=O)/C=C/c2ccc(O)c(OC)c2)cc2ccc(Cl)cc21`, the growth with DU-145 prostate was 19.3%; in the test with K-562 leukemia, 6.69% (active); with MALME-3M melanoma it was 30.2%; in the test with MDA-MB-231 breast, -11.2% (active); with RXF 393 renal, -15.4% (active); in the test on SF-268 CNS, 29.9%. Also, the growth was 30.2% with SF-295 CNS, 52.6% with SF-539 CNS, 32.1% with UACC-257 melanoma and 5.1% (active) with M14 melanoma.
On to `CCn1cc(C(=O)O)c(=O)c2cc(F)c(N3CCN(CC(=O)Nc4ccc(/C(C)=N/OC)cc4)CC3)cc21`, for which the growth with DU-145 prostate was 104%; with K-562 leukemia, 92.5%; with MALME-3M melanoma it was 103%; in the test with MDA-MB-231 breast, 85.9%; in the test on RXF 393 renal, 100%; in the test with SF-268 CNS, 94.1%. The growth in the test on SF-295 CNS was 92.3%; in the test on SF-539 CNS, 92.7%; in the test on UACC-257 melanoma it was 91.3%; with M14 melanoma it was 99.4%.
With `Nc1c(C(=O)Nc2ccccc2Cl)sc2nc3c(cc12)CN(Cc1ccccc1)CC3`, the growth in the test on DU-145 prostate is 94%; in the test with K-562 leukemia it was 99%; in the test with MALME-3M melanoma, 75.5%; in the test with MDA-MB-231 breast it was 105%; in the test with RXF 393 renal it was 110%; with SF-268 CNS it was 81.5%. Also, the growth in the test with SF-295 CNS was 100%; with SF-539 CNS, 102%; with UACC-257 melanoma it was 128%; in the test with M14 melanoma, 107%.
As to `Nc1cc(N)c(S(=O)(=O)O)cc1N=Nc1cc([N+](=O)[O-])ccc1O`, the growth with DU-145 prostate is 111%; in the test with K-562 leukemia, 80.8%; with MALME-3M melanoma, 103%; in the test with MDA-MB-231 breast, 103%; in the test on RXF 393 renal, 103%; with SF-268 CNS it was 102%. For the same molecule, the growth was 107% with SF-295 CNS, 102% with SF-539 CNS, 99.2% in the test with UACC-257 melanoma and 100% in the test with M14 melanoma.
On to `Cc1cnc(SCc2ccc(Cl)cc2Cl)nc1Nc1ccc(Cl)c(Cl)c1`, for which the growth with DU-145 prostate was 95.1%; in the test on K-562 leukemia, 69.3%; in the test on MALME-3M melanoma, 103%; with MDA-MB-231 breast, 88.3%; in the test on RXF 393 renal, 97.4%; with SF-268 CNS, 90.5%. The growth with SF-295 CNS was 92.8%; in the test on SF-539 CNS, 105%; with UACC-257 melanoma it was 91.4%; with M14 melanoma it was 98.7%.
Consider `CC(/C=C/c1ccccc1)=N/NC(=O)c1ccncc1`, for which the growth in the test on DU-145 prostate was 112%; with K-562 leukemia, 100%; with MALME-3M melanoma, 89.5%; in the test with MDA-MB-231 breast, 105%; in the test with RXF 393 renal, 113%; in the test with SF-268 CNS, 102%. In addition, the growth with SF-295 CNS is 109%; in the test on SF-539 CNS, 105%; in the test with UACC-257 melanoma, 89.8%; with M14 melanoma it was 101%.
`CCSc1ccc(C2C(Br)C(=O)N2c2cc(OC)c(OC)c(OC)c2)cc1` (stereo not given): the growth was 12.3% with DU-145 prostate; 8.26% (active) with K-562 leukemia; 70.1% in the test with MALME-3M melanoma; 19.7% in the test with MDA-MB-231 breast; 2.05% (active) with RXF 393 renal; 38.7% with SF-268 CNS. Moreover, the growth in the test on SF-295 CNS is 15.7%; in the test on SF-539 CNS, -1.17% (active); in the test with UACC-257 melanoma, 45.2%; in the test with M14 melanoma, 4.2% (active).
For `CN(C)c1ccc(-c2ccc3[nH]c(=O)nc(-c4ccc(F)cc4)c3c2)cn1`, the growth in the test with DU-145 prostate is 51.6%; in the test with K-562 leukemia it was 11.9%; in the test with MALME-3M melanoma, 64.4%; with MDA-MB-231 breast, 47.7%; in the test on RXF 393 renal, 41.5%; in the test on SF-268 CNS, 45.5%. Further, the growth with SF-295 CNS is 21.5%; in the test on SF-539 CNS, 24.2%; in the test with UACC-257 melanoma, 54.4%; in the test with M14 melanoma, 22.7%.
Turning to `CC(=O)Oc1ccc(O)cc1`, the growth in the test on DU-145 prostate is 102%; in the test on K-562 leukemia, 96.7%; with MALME-3M melanoma, 102%; with MDA-MB-231 breast, 95.4%; with RXF 393 renal, 115%; with SF-268 CNS, 98.8%. The growth with SF-295 CNS is 101%; with SF-539 CNS, 101%; in the test on UACC-257 melanoma, 83%; in the test with M14 melanoma, 98.3%.
In the case of `CCCCC(=O)Nc1c(C(=O)Nc2ccccc2)sc2nc3c(cc12)C(OC(=O)CCCC)CCC3` (stereo not given), the growth is 87.9% in the test with DU-145 prostate; 85.3% in the test with K-562 leukemia; 105% in the test on MALME-3M melanoma; 87.9% in the test with MDA-MB-231 breast; 95.2% in the test on RXF 393 renal; 85.7% in the test on SF-268 CNS. Besides, the growth is 101% in the test with SF-295 CNS, 94.7% in the test on SF-539 CNS, 110% in the test with UACC-257 melanoma and 97.5% in the test on M14 melanoma.
Regarding `CCc1c(C(=O)N[C@@H](C(=O)OCc2ccccc2)C(C)O)[nH]c2ccc(Cl)cc12` (stereo not given in full), the growth is 86.5% in the test with DU-145 prostate; 104% in the test on K-562 leukemia; 69.7% in the test on MALME-3M melanoma; 61.3% in the test on MDA-MB-231 breast; 83.8% in the test on RXF 393 renal; 84.3% in the test with SF-268 CNS. For the same molecule, the growth in the test with SF-295 CNS was 52.1%; in the test with SF-539 CNS, 71.4%; in the test on UACC-257 melanoma it was 109%; in the test with M14 melanoma it was 88.3%.
`N#Cc1c(-c2ccc(F)cc2)c(C#N)c2c(C#N)c(N)nn2c1N`: the growth in the test with DU-145 prostate is 89.8%; with K-562 leukemia it was 106%; in the test with MALME-3M melanoma, 110%; in the test on MDA-MB-231 breast, 102%; in the test on RXF 393 renal it was 84.4%; in the test on SF-268 CNS, 93.3%. The growth was 101% in the test on SF-295 CNS, 90.8% with SF-539 CNS, 110% in the test with UACC-257 melanoma and 105% with M14 melanoma.
For the molecule `O=C(/C(=C/c1ccc([N+](=O)[O-])cc1)SCc1ccc(F)cc1)c1ccc(Cl)cc1`, the growth was 87.5% with DU-145 prostate; 0.694% (active) with K-562 leukemia; 91.9% in the test with MALME-3M melanoma; 58.7% in the test on MDA-MB-231 breast; 93.4% in the test with RXF 393 renal; 75.6% in the test on SF-268 CNS. For the same molecule, the growth in the test on SF-295 CNS was 81.6%; in the test with SF-539 CNS it was 94.6%; with UACC-257 melanoma it was 87.4%; in the test on M14 melanoma it was 44.7%.
Regarding `CSc1nc(-c2ccco2)c2c(N)[nH]nc2n1`, the growth was 102% in the test with DU-145 prostate; 85.6% with K-562 leukemia; 119% with MALME-3M melanoma; 99.1% in the test with MDA-MB-231 breast; 118% in the test on RXF 393 renal; 104% in the test with SF-268 CNS. In addition, the growth in the test on SF-295 CNS was 102%; with SF-539 CNS, 97.5%; in the test on UACC-257 melanoma, 129%; in the test on M14 melanoma it was 120%.
